Consider 34 compounds from PubChem BioAssay AID1345085 (National Center for Advancing Translational Sciences (NCATS), 2018).

The structures appear in SMILES notation. Results filed as inconclusive are left out. The source made the active and inactive calls. The call rests on the fitted dose curve; in most records, active means well fitted cell-killing curve with a large enough effect; inconclusive means small, poorly fitted or top-dose-only effect, or effect the other way; inactive means no such curve, though single readings can be large or run the other way.
On the % scale 0 is the no-effect control and ±100 the full control effect; potency means the concentration at half of the fitted maximal effect.

This experiment deals with CASKI. Description: Confirmatory qHTS for gynecologic anti-cancer compounds from libraries of approved drugs and bioactive compounds. Further: nearly all actives have a fitted effect of over 55% in size. The note with it: gynecologic cancer cell panel viability, ATPlite luminescence, 48 h; series mostly up to 57.6 µM; activity change, negative = viability loss: at the top concentration. In short, it runs like this: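 Cells (1,000/well) plated 16 h, then exposed 48 h at 37 °C to 11 concentrations (1:3) from 57.5 uM to 0.977 nM. Viability by ATPlite luminescence after 15 min; IC50 derived, with HEK 293T used for selectivity index.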
On to `CO[C@@]12[C@H](COC(N)=O)C3=C(C(=O)C(C)=C(N)C3=O)N1C[C@@H]1N[C@@H]12`, for which the “activity change, negative = viability loss” value is 5.69% (inactive). Same read-out and setting: for `O=c1c2ccccc2nc2n1CCc1c-2[nH]c2ccccc12` the value was -1.84% (inactive); for `CCC(=O)N1CCN(c2ccc(-n3c(=O)ccc4cnc5ccc(-c6cnc7ccccc7c6)cc5c43)cc2C(F)(F)F)CC1`, -25.9% [at 10.7 µM] (inactive). As to `Cc1nc(N)sc1-c1ccnc(Nc2ccc(N3CCOCC3)cc2)n1`, the Potency was 24.3 µM (active). Turning to `Cc1cncc2cccc(S(=O)(=O)N3CCCN(C(=O)CN)C[C@@H]3C)c12`, the “activity change, negative = viability loss” value was -17.1% (inactive). On the same count and under the same terms, the figure for `COc1cc(-c2nn(C3CCC(N4CCN(C(C)=O)CC4)CC3)c3ncnc(N)c23)ccc1NC(=O)c1cc2ccccc2n1C` (centres undefined) is -12.4% (inactive).

As for `COC(C(=O)N1Cc2[nH]nc(NC(=O)c3ccc(N4CCN(C)CC4)cc3)c2C1)c1ccccc1` (centres undefined), the Potency is 7.69 µM (active). `CCC1=CC2CN(C1)Cc1c([nH]c3ccccc13)[C@@](C(=O)OC)(c1cc3c(cc1OC)N(C)[C@H]1[C@@](O)(C(=O)OC)[C@H](OC(C)=O)[C@]4(CC)C=CCN5CC[C@]31[C@@H]54)C2` (some centres undefined): the “activity change, negative = viability loss” value was -2.39% [at 19.5 µM] (inactive). The same measure, in the same setting: the figure for `COc1ccc(-c2ccc3c(N4CCOCC4C)nc(N4CCOCC4C)nc3n2)cc1CO` (centres undefined) is -2.48% (inactive).

As to `Cc1ccc(NC(=O)c2ccc(CN3CCN(C)CC3)cc2)cc1Nc1nccc(-c2cccnc2)n1`, the “activity change, negative = viability loss” value was -19.5% (inactive).

For `CCS(=O)(=O)N1CCN(c2ccc(Nc3ncc(C(N)=O)c(NC4CC4)n3)cc2)CC1`, the Potency is 10.9 µM (active).

Regarding `Cc1cc(C(C)Nc2ccccc2C(=O)O)c2nc(N3CCOCC3)cc(=O)n2c1` (centres undefined), the Potency was 6.85 µM (active). Consider `COC(=O)c1ccc2c(C(=Nc3ccc(N(C)C(=O)CN4CCN(C)CC4)cc3)c3ccccc3)c(O)[nH]c2c1`, for which the “activity change, negative = viability loss” value is -13.2% (inactive).

On to `CN(C)CC/C=C1\c2ccccc2COc2ccccc21`, for which the “activity change, negative = viability loss” value is -1.95% (inactive). Turning to `C[C@@H](Oc1cc(-c2cnn(C3CCNCC3)c2)cnc1N)c1c(Cl)ccc(F)c1Cl`, the Potency was 24.3 µM (active). The same measure, in the same setting: for `COc1cccc2c1C(=O)c1c(O)c3c(c(O)c1C2=O)C[C@@](O)(C(=O)CO)C[C@@H]3O[C@H]1C[C@H](N)[C@H](O)[C@H](C)O1` the value was 8.63 µM (active); for `CN(C)C/C=C/C(=O)Nc1cc2c(Nc3ccc(F)c(Cl)c3)ncnc2cc1OC1CCOC1` (centres undefined), 21.7 µM (active). In the case of `CN[C@@H](C)C(=O)N[C@H]1CN(C(=O)CC(C)C)CC[C@H]2CC[C@@H](C(=O)NC(c3ccccc3)c3ccccc3)N2C1=O`, the “activity change, negative = viability loss” value is -16.4% (inactive). On to `COc1cccc2c1C(=O)c1c(O)c3c(c(O)c1C2=O)C[C@@](O)(C(=O)CO)C[C@@H]3O[C@H]1C[C@H](N)[C@H](O[C@@H]2CCCCO2)[C@H](C)O1`, for which the Potency was 17.2 µM (active). Take `CC(C)n1nc(-c2cc3cc(O)ccc3[nH]2)c2c(N)ncnc21`: the Potency is 8.63 µM (active). With `S=c1nc[nH]c2nc[nH]c12`, the Potency is 4.85 µM (active).

For the compound `CN1CCN(c2ccc(OC(F)(F)F)c(Nc3ncc4c(n3)-c3c(c(C(N)=O)nn3CCO)CC4)c2)CC1`, the “activity change, negative = viability loss” value was -21.7% (inactive). Turning to `CCN(CC)CCOc1ccc(/C(=C(\Cl)c2ccccc2)c2ccccc2)cc1`, the Potency was 112 µM (active). The same measure, in the same setting: the figure for `CCN1CCN(Cc2ccc(-c3cc4c(NC(C)c5ccccc5)ncnc4[nH]3)cc2)CC1` (centres undefined) is 19.3 µM (active). As for `CN(C)C(CCOc1cccc2ccccc12)c1ccccc1` (centres undefined), the “activity change, negative = viability loss” value is -2.64% (inactive). Same read-out and setting: for `Cc1c(C)n(Cc2ccc(-c3ccccc3C(=O)O)cc2)c2ccc(C(=O)N[C@@H](C)c3ccc([N+](=O)[O-])cc3)cc12` the value was 9.23% (inactive). With `CN1CCN(CCOc2cc(OC3CCOCC3)c3c(Nc4c(Cl)ccc5c4OCO5)ncnc3c2)CC1`, the Potency is 19.3 µM (active). On the same count and under the same terms, for `CCCCc1nc2cc(/C=C/C(=O)NO)ccc2n1CCN(CC)CC` the value was 4.85 µM (active); for `CCCCc1oc2ccc(NS(C)(=O)=O)cc2c1C(=O)c1ccc(OCCCN(CCCC)CCCC)cc1`, 27.3 µM (active).

For the compound `Cc1cc(Nc2cc(N3CCN(C)CC3)nc(/C=C/c3ccccc3)n2)n[nH]1`, the Potency was 19.3 µM (active). In the case of `CN1CCN(c2cccc(Nc3nc4c(-c5ccc(S(C)(=O)=O)cc5)cccn4n3)c2)CC1`, the “activity change, negative = viability loss” value was -30.9% (inactive).

As to `CCOc1cc2ncc(C#N)c(Nc3ccc(F)c(Cl)c3)c2cc1NC(=O)/C=C/CN(C)C`, the Potency was 8.63 µM (active).

Turning to `Nc1nc(Cl)nc2c1ncn2C1OC(CO)C(O)C1F` (centres undefined), the Potency was 1.22 µM (active). Consider `CN(NC(=O)CC(=O)NN(C)C(=S)c1ccccc1)C(=S)c1ccccc1`, for which the “activity change, negative = viability loss” value was 8.76% (inactive).
